GPT2 inh = inhibitors of human GPT2 alanine aminotransferase | Q8TD30 | Recombinant GPT2, coupled pyruvate oxidase/HRP Amplex Red fluorescence | Potency, µM (titrated, usually from 57.7 µM), without a hit: top-dose activity change, negative = inhibition, hits mostly inhibitors | 100,000 compounds, 0.25% hits; further: on the % scale 0 is the no-effect control and ±100 the full control effect; nearly all actives have a fitted effect of over 60% in size
Target sequence (Q8TD30 whole entry, looked up): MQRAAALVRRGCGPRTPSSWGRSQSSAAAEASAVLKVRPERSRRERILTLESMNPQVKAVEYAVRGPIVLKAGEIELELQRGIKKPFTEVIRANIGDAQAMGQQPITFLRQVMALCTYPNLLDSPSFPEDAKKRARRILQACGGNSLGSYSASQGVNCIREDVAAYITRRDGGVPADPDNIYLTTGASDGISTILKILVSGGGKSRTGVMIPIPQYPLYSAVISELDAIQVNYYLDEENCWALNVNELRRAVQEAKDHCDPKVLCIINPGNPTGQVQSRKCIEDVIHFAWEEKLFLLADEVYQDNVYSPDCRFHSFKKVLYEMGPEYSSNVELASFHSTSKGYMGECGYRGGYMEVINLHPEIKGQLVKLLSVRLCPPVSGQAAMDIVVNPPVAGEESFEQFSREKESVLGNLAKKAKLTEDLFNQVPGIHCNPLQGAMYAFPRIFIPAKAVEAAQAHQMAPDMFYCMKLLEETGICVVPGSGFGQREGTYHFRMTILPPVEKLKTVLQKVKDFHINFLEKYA
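Fluorescence read-out: pyruvate from GPT2 turnover coupled to pyruvate oxidase, HRP and Amplex Red (0.2mM ThPP, 0.2U/mL PO and HRP, 50uM Amplex final). Substrates 250uM a-KG, 2mM L-alanine; enzyme 10ng/uL; 30 min RT.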
hNpr1 antagonist = antagonists of human natriuretic peptide receptor Npr1 | HEK293 hNpr1 GloSensor cGMP, ANP-stimulated luminescence | Potency, µM (series often up to 46.3 µM), for inactives: top-dose activity change, negative = inhibition, hits mostly inhibitors | 76,000 compounds, 1.6% hits; calls by dose curve; further: on the % scale 0 is the no-effect control and ±100 the full control effect; nearly all actives have a fitted effect of over 60% in size
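HEK293 cells stably expressing human Npr1 and cGMP GloSensor pGS-40F, loaded 2 h with 2% GloSensor reagent, given compound 30 min at room temperature. Luminescence read before and 20 min after 0.1 nM hNppA.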
HEK293 tox = HEK 293 cell cytotoxicity. HEK 293 viability, ATP luminescence (CellTiter-Glo), 48-72 h. Potency, µM (top dose mostly 115 µM), inactives show at the top dose activity change, negative = cytotoxicity, usual class: inhibitors. 94,000 compounds, 6.6% hits; further: on the % scale 0 is the no-effect control and ±100 the full control effect; nearly all actives have a fitted effect of over 60% in size
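CellTiter-Glo luminescence (cellular ATP) was read after 48 or 72 hr of compound exposure at 37 degree Celsius. Cells were HEK 293 plated at 250 cells/well.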
3T3 cytotox = kills NIH 3T3 cells; Potency, µM (top dose mostly 96.7 µM), for inactives: at the top dose activity change, negative = cytotoxicity, actives largely listed as inhibitors; AID 1345082; 94,000 compounds, 4.3% hits; NIH 3T3 viability, CellTiter-Glo ATP luminescence, 48-72 h; further: on the % scale 0 is the no-effect control and ±100 the full control effect; nearly all actives have a fitted effect of over 55% in size
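NIH 3T3 cells at 400 cells/well received 23 nL of compound by pintool and were incubated 48 or 72 h at 37 °C. Viability was read as ATP-coupled CellTiter-Glo luminescence.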
Luciferase inh = Photinus pyralis luciferase inhibition; P08659; purified P. pyralis luciferase, luminescence, biochemical; Potency, µM (highest dose often 115 µM), most hits filed as inhibitors; 76,000 compounds, 2.5% hits; further: on the % scale 0 is the no-effect control and ±100 the full control effect; nearly all actives have a fitted effect of over 65% in size
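Purified 10nM P. pyralis luciferase with 10uM D-luciferin and 10uM ATP in 50mM Tris acetate pH 7.5, 10mM Mg acetate, 0.01% Tween-20, 0.05% BSA. qHTS titration; luminescence read by CCD imager.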
Npr1 antag conf = confirmation of human Npr1 natriuretic peptide receptor antagonists | HEK293 hNpr1 cGMP GloSensor luminescence, ANP-stimulated | 1,400 compounds, 76% hits | Potency, µM (doses to about 57.6 µM), for inactives: top-dose activity change, negative = inhibition, most hits filed as inhibitors | shares compounds with hNpr1 antagonist | AID 1347044; calls by dose curve; further: nearly all actives have a fitted effect of over 70% in size
NPR2 antag = selectivity test of Npr1 antagonists against human Npr2 | shares compounds with hNpr1 antagonist | HEK293 hNpr2 GloSensor cGMP luminescence, CNP-stimulated | Potency, µM (series often up to 57.6 µM), inactives show top-dose activity change, negative = inhibition, hits mostly inhibitors | 1,400 compounds, 67% hits; calls by dose curve; further: nearly all actives have a fitted effect of over 70% in size
FLuc counter = FLuc enzyme inhibition, Npr1 counter-screen. shares compounds with hNpr1 antagonist. purified FLuc enzyme, luminescence, Km substrate. Potency, µM (doses to about 57.6 µM), inactives show top-dose activity change, negative = inhibition, usual class: inhibitors. 1,400 compounds, 0.7% hits. AID 1347047; further: 0% is about no effect
GloSensor ctrl = control cell line activity, Npr1 antagonist counter-screen | Potency, µM (highest dose often 57.6 µM), for inactives: top-dose activity change, negative = inhibition, actives largely listed as inhibitors | shares compounds with hNpr1 antagonist | HEK293 GloSensor cGMP, SNP-stimulated, luminescence | 1,400 compounds, 69% hits; calls by dose curve; further: on the % scale 0 is the no-effect control and ±100 the full control effect; nearly all actives have a fitted effect of over 70% in size
Starred values were filed as active, the others as inactive; i = inactive; ? = inconclusive; . = not tested or not shown; [ ] = another dose, or the depositor's remark. An excerpt weighted towards active compounds, which were near 10% of everything screened. Unless noted, the call rests on the fitted dose curve; in most records, active means well fitted curve in the direction sought with a large enough effect; inconclusive means small, poorly fitted or top-dose-only effect, or another doubt; inactive means no such curve, though single readings can be large; an effect the other way counts as inactive or inconclusive. Potency means the concentration at half of the fitted maximal effect.

SMILES | GPT2 inh | hNpr1 antagonist | HEK293 tox | 3T3 cytotox | Luciferase inh | Npr1 antag conf | NPR2 antag | FLuc counter | GloSensor ctrl
COc1ccc(C(=O)N2CCN(c3cc(-c4ccc(Cl)cc4)[nH]n3)CC2)cc1OC | i | 6.3µM* | 35µM* | ? | i | 15µM* | 19µM* | -10% | 14µM*
COc1ccc(NC(=O)N2CCCC(c3noc(COc4ccccc4)n3)C2)c(C)c1 (stereo not given) | ? | ? | ? | -52% | i | 24µM* | ? | 0% | 22µM*
O=C(NCc1ccc(F)c(F)c1)C1CCN(c2ccnc3ccnn23)CC1 | i | . | ? | ? | . | . | . | . | .
N#CC[C@H](C1CCCC1)n1cc(-c2ncnc3[nH]ccc23)cn1 | i | . | . | . | . | . | . | . | .
Cc1cc(-c2cnc3n[nH]c(-c4ccc5c(c4)OCO5)c3n2)ccn1 | -1%[88.5 µM] | -19%[70.6 µM] | -17%[172 µM] | ? | i | . | . | . | .
O=C(c1cccc(Br)c1)N1CCN(c2cc(-c3ccc(Cl)cc3)[nH]n2)CC1 | i | ? | 40µM* | 32µM* | i | 24µM* | ? | -1% | ?
CCCCn1c(CN(C)Cc2cnn(-c3ccccc3C)c2)cnc1S(=O)(=O)CC | -19% | -16% | ? | ? | i | . | . | . | .
O=C1CC2(CCN(Cc3cccc4ccccc34)CC2)Oc2cc(Cl)ccc21 | 3% | 14% | ? | ? | i | . | . | . | .
CC(C)CCNC(=O)C1CCN(C(=O)c2ncn3c2COC(c2ccc(F)cc2)C3)CC1 (stereo not given) | -23% | 2% | -1% | -15% | ? | . | . | . | .
O=C1COc2ccc(-c3ccc4c(c3)OCO4)nc2CN1Cc1ccc(F)cc1 | -20%[88.5 µM] | ? | 56µM* | ? | i | ? | 35µM* | 6%[86.2 µM] | ?
O=C(NCc1ccc(Cl)nc1)c1ccc2cncn2c1 | i | 0%[70.6 µM] | -12%[172 µM] | ? | i | . | . | . | .
Cc1nn(C)cc1C(C)NC(=O)CN1CCCc2nc(-c3ccccc3)ncc2C1=O (stereo not given) | i | ? | ? | -25% | i | ? | -29% | 3% | -20%
O=C(NCc1ccc2c(c1)OCO2)c1nc(-c2cccc(C(F)(F)F)c2)c2ccccn12 | -10% | ? | ? | -15% | i | -21% | -24% | 3% | 0%
COC(=O)CNC(=O)C1CCCN1Cc1ccc(-c2cccc(OC)c2)cc1 (stereo not given) | i | . | ? | ? | . | . | . | . | .
O=C(NCc1ccccc1)c1nc2c(o1)CCN(Cc1ccc(F)c(Cl)c1)CC2 | -6%[88.5 µM] | 22µM* | ? | 45µM* | i | 28µM* | 28µM* | -2%[86.2 µM] | 20µM*
Fc1ccc(CCNc2nccc(-c3cccnc3)n2)cc1 | 3%[11.5 µM] | 3% | ? | ? | ? | . | . | . | .
Cc1cc(=O)n(CC(=O)Nc2ccc(F)c(Cl)c2)c(N(C)Cc2ccccc2)n1 | i | 11µM* | -2% | i | i | 24µM* | ? | -1% | 22µM*
CCCN(Cc1nccn1C)C(=O)CC1C(=O)NCCN1CC1CCCCC1 (stereo not given) | -9% | 6% | -4% | -7% | i | . | . | . | .
CCc1cnc(N2CCC(COc3ccc4c(cnn4CC[S+](C)(=O)[O-])c3)CC2)nc1 | 1% | 8.9µM* | ? | -23% | i | 8.6µM* | 9.7µM* | 0% | 6.9µM*
COc1ccc(OCC(=O)N2CCC(Cc3nc(-c4ccc(F)cc4)no3)CC2)cc1 | i | 5.6µM* | ? | ? | i | 4.3µM* | 6.1µM* | 2% | 3.9µM*
O=C(NCCc1cnc[nH]1)c1ccc(-c2ncc3cnc(-c4ccccc4)cn23)cc1 | -8%[88.5 µM] | . | . | . | . | . | . | . | .
Cc1ccc(C2Cn3nnc(C(=O)N4CCN(C(=O)c5cccc(Cl)c5)CC4)c3CO2)cc1 (stereo not given) | i | ? | 32µM* | ? | i | 15µM* | 22µM* | 2% | 14µM*
O=C(NC1CCN(c2cc(-c3ccccc3)[nH]n2)CC1)c1cc(F)ccc1Cl | -18% | -5% | ? | ? | i | . | . | . | .
CC(C)c1cc(C(=O)NC2CCN(c3ncccc3C#N)CC2)n(C)n1 | -2% | 7.1µM* | ? | ? | i | 8.6µM* | 12µM* | 1% | 7.7µM*
O=C(c1ccc(-n2ccnc2)cc1)N1CCC(c2[nH]ncc2-c2ccccc2)CC1 | 0% | 11µM* | -22% | ? | i | 22µM* | 22µM* | 16% | 5%
SMILES | GPT2 inh | hNpr1 antagonist | HEK293 tox | 3T3 cytotox | Luciferase inh | Npr1 antag conf | NPR2 antag | FLuc counter | GloSensor ctrl
Cc1nn2c(c1-c1ccccc1OCc1ccccc1)N(C(=O)CCc1cccnc1)CCC2 | -7% | ? | ? | ? | i | ? | ? | 4% | -2%
CN(C)c1ccc(C(=O)NCC2CCN(c3cc(-c4ccc(Cl)cc4)[nH]n3)CC2)cc1 | -11% | ? | ? | ? | i | ? | ? | -30% | ?
Cc1ccccc1N(C)C1CN(Cc2cccnc2)C1 | i | . | ? | -25%[138 µM] | . | . | . | . | .
COc1ccccc1CC(=O)N1CCC[C@H]1c1nc(-c2ccc(OC)c(OC)c2)no1 | i | 4% | ? | -22% | i | . | . | . | .
CC(=O)NC1CCCN(Cc2ccc(-c3cc(C)cc(C)c3)cc2)C1 (stereo not given) | 2%[88.5 µM] | . | ? | ? | . | . | . | . | .
O=C1N(Cc2ccc(F)cc2)C[C@H]2CN(Cc3ccc(C(F)(F)F)cc3)CCN12 | ? | 10µM* | ? | ? | i | 11µM* | 16µM* | 1%[86.2 µM] | 8.9µM*

Assay outcomes (PubChem)
